Potency and affinity values are given separately. A number with no mark means an inactive call. No rule for the calls is given here.
These molecules were tested against UDP-galactopyranose mutase (Mycobacterium tuberculosis (strain ATCC 25618 / H37Rv)) (UniProt P9WIQ1) (assay: UDP galactopyranose mutase inhibitors, Mycobacterium tuberculosis, cherry pick dose confirmation (AID 540359)). Conditions: purified UGM enzyme, plate reader activity; series mostly up to 50 µM; activity change, negative = inhibition: at the top concentration.
Chain of UDP-galactopyranose mutase (Mycobacterium tuberculosis (strain ATCC 25618 / H37Rv)) (P9WIQ1 whole entry, looked up): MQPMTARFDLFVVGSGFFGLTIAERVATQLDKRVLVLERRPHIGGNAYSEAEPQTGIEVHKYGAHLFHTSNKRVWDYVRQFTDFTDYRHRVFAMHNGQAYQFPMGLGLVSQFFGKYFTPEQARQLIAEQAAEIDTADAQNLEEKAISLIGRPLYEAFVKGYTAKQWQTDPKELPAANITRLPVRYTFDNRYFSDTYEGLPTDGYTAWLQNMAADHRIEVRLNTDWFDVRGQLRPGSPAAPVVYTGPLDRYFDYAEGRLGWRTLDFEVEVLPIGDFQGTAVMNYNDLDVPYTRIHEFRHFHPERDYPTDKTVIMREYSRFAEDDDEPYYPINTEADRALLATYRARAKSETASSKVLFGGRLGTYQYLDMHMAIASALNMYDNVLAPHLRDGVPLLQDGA

SMILES | activity change, negative = inhibition
CCOC(=O)c1c(C)nc2ccccc2c1C | -1.7%
O=C(Nc1ccccc1F)C(=Cc1sc(N2CCOCC2)nc1-c1ccccc1)C(=O)Nc1ccccc1F | -2.18%
COCCCn1c(=O)/c(=C\c2ccccc2OC(C)C)s/c1=C(/C#N)C(=O)Nc1ccc(C(=O)O)cc1 | 65.1%
N#C/C(=C(/O)CSc1ccccc1C(=O)O)c1nc2ccccc2s1 | -7.99%
COc1ccccc1NC(=O)c1sc2nc(Cc3ccccc3)cc(C(F)(F)F)c2c1N | -21.8%
CC(C)OC(=O)CC(=O)c1sc2nc3c(cc2c1N)CN(C)CC3 | -6.78%
O=C(Nc1nccs1)c1ccc(-c2ccc([N+](=O)[O-])cc2)o1 | 8.63%
COc1ccc(C(=O)Oc2ccc(Br)cc2C(=S)N2CCOCC2)cc1 | -6.52%
O=C(N=c1ccn(-c2nc3ccccc3nc2NS(=O)(=O)c2ccc(Cl)cc2)cc1)c1cccs1 | 21.6%
Cc1c(N=C2N=C(NC(=O)c3ccc(F)cc3)c3ccccc32)c(=O)n(-c2ccccc2)n1C | -29%
CCN(C(=O)COC(=O)c1ccc(O)cc1O)c1c(N)n(Cc2ccccc2)c(=O)[nH]c1=O | -2.73%
COc1ccc(OC)c(/C=C2\Oc3cc(OCC(=O)N4CCC[C@H]4C(=O)O)ccc3C2=O)c1 | -11%
O=C(O)c1ccccc1C(=O)OCCCCOC(=O)c1ccccc1C(=O)O | -7.41%
CCOC(=O)/C(C#N)=C1\CC2CCC1(C)C2(C)C (stereo not drawn) | -1.94%
COc1cccc(C(=O)OCC(=O)NCc2ccc3c(c2)OCO3)c1OC | -0.378%
CCOC(=O)C1CCCN(C(=O)C2c3ccccc3Oc3ccccc32)C1 (stereo not drawn) | -19.5%
C=C1c2cc(C)ccc2NC(=O)N1c1ccc(C)cc1 | -7.4%
CCN(CC)S(=O)(=O)c1ccc2c(c1)c(=O)c(C(=O)NCc1ccco1)cn2C | 2.92%
Cn1cccc1C(=O)NC(=O)COC(=O)CC12CC3CC(CC(Br)(C3)C1)C2 | 4.1%
CCc1cc(C(=O)c2ccc(C)cc2)c(NC(=O)CCl)s1 | -9.95%
CC1=Nc2ccccc2/C1=C\c1nc(-c2ccc(C(F)(F)F)cc2)oc1O | -9.96%
COc1ccc2c(c1)c1nc3ccccc3nc1n2CC(=O)OC(C)C | -3.78%
Cc1c(C(=O)N2CCOCC2)sc(NC(=O)CCl)c1C#N | 0.121%
Cn1nc(C(=O)Nc2cc(Cl)ccc2N2CCCC2)c2ccccc2c1=O | 1.65%
COc1ccccc1N1CCN(C2CCCN(C(=O)CCC(=O)N(C)C)C2)CC1 (stereo not drawn) | 0.112%
COc1ccc(N2C(=O)c3cccc4c(N(C)CCO)ccc(c34)C2=O)cc1 | 7.74%
CCCC(=O)Nc1ccc(Cc2ccc(NC(=O)CCC)c(C(=O)O)c2)cc1C(=O)O | -4.98%
CCN(CC)CCCNC(=O)c1cc(Sc2nnc(C)s2)nc2ccccc12 | -0.597%

— PubChem BioAssay AID540359 (Broad Institute, 2011)
